Compounds with a hit are over-represented: about 14% of the library has one in this group of screens.
FBPA Giardia inh = Giardia lamblia aldolase inhibition; A8B2U2; purified Giardia FBPA; Potency, µM (top dose mostly 59.6 µM), for the others: at the highest dose activity, negative = inhibition, hits mostly inhibitors; 290,000 tested, 0.71% active; AID 2451; further: potency means the concentration at half of the fitted maximal effect; nearly all actives have a fitted effect of over 55% in size
Target sequence (A8B2U2 whole entry, looked up): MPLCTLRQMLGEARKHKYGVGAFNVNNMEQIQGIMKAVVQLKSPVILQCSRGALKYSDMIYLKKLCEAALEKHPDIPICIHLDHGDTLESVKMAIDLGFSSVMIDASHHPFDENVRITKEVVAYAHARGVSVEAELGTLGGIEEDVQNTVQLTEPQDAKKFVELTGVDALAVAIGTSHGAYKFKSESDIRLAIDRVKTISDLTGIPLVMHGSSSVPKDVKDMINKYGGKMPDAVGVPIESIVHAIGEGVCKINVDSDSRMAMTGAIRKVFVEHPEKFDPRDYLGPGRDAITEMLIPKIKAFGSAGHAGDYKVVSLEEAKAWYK
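40 nM FBPA preincubated 10 min at RT with compound (up to 57.5 uM final), then substrate plus GAPDH/TPI/NAD/arsenate coupling and diaphorase/resazurin added. Fluorescence read after 20 min at RT, 525/598 nm.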
HCMV antiviral = inhibitors of human cytomegalovirus; HFF cells, HCMV-luciferase reporter, 72 h; stronger effect = lower value; activity change, negative = inhibition, % at 57.5 µM; 410,000 tested, 4.5% active; AID 1259415; in the data active means activity change below about -60%; inconclusive means no clear call, values can overlap the other calls; inactive means above about -39%
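Compounds were evaluated in HFFs infected with an HCMV luciferase reporter virus (MOI 1 PFU/cell). Luciferase in lysates collected 72 h post infection served as the replication measure.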
Sm TGR block = blocks Schistosoma mansoni thioredoxin glutathione reductase. AID 485364. Potency, µM (highest dose often 114 µM), without a hit: top-dose activity change, negative = inhibition, usual class: inhibitors. 360,000 tested, 3% active. purified TGR, DTNB reduction, TNB absorbance 405 nm; further: potency means the concentration at half of the fitted maximal effect; nearly all actives have a fitted effect of over 60% in size
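TGR 20 nM + NADPH 100 uM (dispensed conc.), cpd preinc 15 min RT; start with NADPH (500 uM addition) then DTNB (15 mM addition). Kinetic TNB absorbance, 405 nm filter. Four-parameter Hill fit across titration.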
Pf growth 96h = inhibits malaria parasite growth, 96 h; P. falciparum luciferase reporter growth, 96 h; Potency, µM (titrated, usually from 28.7 µM), without a hit: at the top dose activity change, negative = inhibition, hits mostly inhibitors; 320,000 tested, 6.9% active; AID 504834; further: potency means the concentration at half of the fitted maximal effect
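Two-generation exposure (96 h) targets delayed-death phenotype. Reporter parasites carrying integrated firefly luciferase, in red cells at 2% hematocrit and 0.05% parasitemia final, kept at 37 C, 5% CO2; luminescence loss indicates inhibition.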
Pf growth 48h = P. falciparum growth inhibition at 48 hours (one generation); P. falciparum luciferase growth in erythrocytes, 48 h; Potency, µM (highest dose often 28.7 µM), inactives show top-dose activity change, negative = inhibition, actives largely listed as inhibitors; 310,000 tested, 5.9% active; AID 504832; further: potency means the concentration at half of the fitted maximal effect
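Growth was read as firefly luciferase luminescence after a 48 h, 37 C, 5% CO2 exposure of compounds to reporter-bearing P. falciparum cultures (0.1% parasitemia, 2% hematocrit final) in Albumax-supplemented RPMI 1640.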
The depositor's hits bear a star; ? = inconclusive; · = no result shown; [ ] = another dose, or the depositor's remark. Unless noted, the call rests on the fitted dose curve; in most records, active means well fitted curve in the direction sought with a large enough effect; inconclusive means small, poorly fitted or top-dose-only effect, or another doubt; inactive means no such curve, though single readings can be large; an effect the other way counts as inactive or inconclusive. On the % scale 0 is the no-effect control and ±100 the full control effect.

SMILES | FBPA Giardia inh | HCMV antiviral | Sm TGR block | Pf growth 96h | Pf growth 48h
CN1CC=C(/C=C/c2ccc(-c3ccccc3)cc2)CC1 | -14% | · | -34% | 13µM* | ?
COc1ccccc1C(c1nnnn1C(C)(C)C)N1CCN(C(=O)c2ccco2)CC1 (stereo unspecified) | 2% | -17 | -8% | ? | 4.7µM*
Cc1ccc(NC(=S)N=Nc2c(O)n(C)c3ccc(S(=O)(=O)N4CCOCC4)cc23)cc1C | -3% | ? | 1% | -27% | 3.3µM*
O=C(NCC1CCCO1)C(c1cccs1)N(C(=O)c1ccc(-c2ccccc2)[nH]1)C1CCCC1 (stereo unspecified) | -1% | ? | -1% | ? | 10µM*
CC1CCN(C(=O)c2nc[nH]c2C(=O)N2CCC(C)CC2)CC1 | · | 6 | -8% | 36% | 19%
CCOc1ccc(N(CC(=O)NC2CCCCC2)C(=O)CNC(=O)c2ccco2)cc1 | · | 37 | · | · | ·
Cc1cc(C)cc(NC(=O)[C@H](Cc2c[nH]c3ccccc23)NC(=O)[C@@H]2Cc3ccccc3CN2)c1 | ? | · | -16% | ? | 9.3µM*
CCOC(=O)c1sc(NC(=O)c2nc3nc(C)cc(C(F)F)n3n2)c(C(=O)OC(C)C)c1C | · | -22 | -2% | · | ·
Nc1ccn(C2OC(COC(=O)C34CC5CC(CC(C5)C3)C4)C(O)C2O)c(=O)n1 (stereo unspecified) | · | -97* | · | · | ·
CCOc1ccc(NC(=O)CCn2c(=O)[nH]c3ccsc3c2=O)cc1 | 1% | -10 | -8% | 7.4µM* | ·
CC(C)N(C(=O)COC(=O)c1ccc(Cl)s1)c1ccccc1 | · | -8 | 2% | ? | -5%
COc1ccc(NC(=S)Nc2ccc3c(c2)c(=O)n(C)n3-c2ccccc2)cc1 | · | -5 | · | · | ·
CCC(=O)Nc1ccc(C)cc1-c1nc2ccccc2n(CC(=O)Nc2ccccc2Cl)c1=O | · | 10 | -9% | · | ·
Cc1ccc(S(=O)(=O)N2CCC3(CC2)OCCO3)s1 | · | 35 | -11% | ? | 8%
Cc1ccccc1-c1nc(CS(=O)(=O)CC(=O)N2CCOCC2)c(C)o1 | 8% | -15 | 16µM* | ? | 65%
O=C(OCc1ccc(Br)cc1F)c1cc2ccccc2oc1=O | -6% | -31 | -11% | 2% | 7%
COc1ccc(-c2csc(N(CCc3ccccc3)C(=O)COc3ccccc3)n2)cc1 | 1% | 5 | -24% | -144% | ?
O=C1c2ccccc2C(=O)c2c(O)ccc(O)c21 | -26% | · | · | · | ·
COc1ccc(CCNC(=O)c2ccc3c(c2)N(Cc2ccc(C)cc2)CCS3)cc1OC | · | -32 | 2% | -21% | 10µM*
O=C(NNS(=O)(=O)c1ccc(F)cc1)c1ccc(S(=O)(=O)N2CCCCC2)cc1 | -2% | 74 | -7% | ? | 15%
CCCn1cc(S(=O)(=O)c2ccc(C)c(C)c2)c(=O)c2cc(F)c(N3CCC(C)CC3)cc21 | · | -31 | -1% | · | ·
CCOc1ccc(CNC(=O)CCCc2cn(C)c3ccccc23)cc1 | -14% | -7 | -2% | 4% | 3.7µM*
CCOc1ccc(OCC)c(NC(=O)c2cc(S(=O)(=O)N3CCc4ccccc43)cn2C)c1 | · | -20 | -2% | · | ·
Cc1ccc(-n2c(C)c(C)c3c(N)ncnc32)cc1 | 6% | 20 | 5% | 13% | 21%
CC(=O)N1N=C(c2c(-c3ccccc3)c3cc(C)ccc3[nH]c2=O)CC1c1ccco1 (stereo unspecified) | 5% | -38 | -26% | 5.2µM* | 15µM*
SMILES | FBPA Giardia inh | HCMV antiviral | Sm TGR block | Pf growth 96h | Pf growth 48h
Cc1cnc(NC(=O)CN2CCN(c3ccccn3)CC2)s1 | -3% | -97* | -5% | 0% | 2%
CC1CC(Nc2ccccc2)c2ccccc2N1C(=O)c1cccnc1 (stereo unspecified) | 11% | -36 | -2% | 5% | ?
COc1ccc(N2CCCC2)c(NC(=O)COc2ccccc2Cl)c1 | -3% | 56 | -31% | 12% | ?
C#CCOCCOCCOCCNc1nc(N2CCN(C(=O)[C@H]([C@@H](C)CC)n3cc(CCCCN)nn3)CC2)nc(N2CCN(C(=O)[C@H](CCCCN)n3cc(CCC(=O)O)nn3)CC2)n1 | · | -2 | 7% | 88% | 12%
Cc1cc(Br)cn2c(Cc3cccc(F)c3)c(C3CCCCC3)nc12 | · | -32 | · | · | ·
O=S(=O)(c1ccccc1)N1N=C(c2ccccc2)CC1c1ccccc1F (stereo unspecified) | 2% | -2 | -1% | 33% | ?
CCCn1nc(C(=O)Nc2nc3ccccc3[nH]2)c2ccccc2c1=O | -6% | -16 | -1% | ? | 15µM*
C/C(=N\NC(=O)c1ccc(Cl)c(Cl)c1)c1ccc(Br)s1 | 3% | -83* | 4% | 10% | -18%
Cn1c(N2CCCC2)nc2c1c(=O)n(Cc1cccc(F)c1)c(=O)n2C | 1%[12.9 µM] | -32 | 9% | 10µM* | ?
CCCC(=O)c1cn(CC(=O)OC)c2ccccc12 | -1% | 11 | 3% | 1µM* | 7%
O=CNc1ccc(OC(=O)c2cncc(Br)c2)cc1 | 0% | -6 | 3% | 61% | 17%
CCc1ccc(C(=O)c2cnc3ccc(F)cc3c2S(=O)(=O)c2ccccc2)cc1 | · | -2 | -16% | · | ·
Cc1cccc(-c2cc(C(=O)Nc3sc(C)c(C)c3C(N)=O)c3ccccc3n2)c1 | 1% | 2 | 0% | ? | 34%
CCN(CC)S(=O)(=O)c1ccc(NC(=O)c2ccc(CN3CCOCC3)cc2)cc1 | -1% | -95* | -1% | -15% | 6.6µM*
O=C(NCc1ccc(F)cc1)C1CCCN(C(=O)NCc2ccccc2)C1 (stereo unspecified) | -6% | -20 | 0% | ? | 5%
O=c1[nH]c(C2CCN(S(=O)(=O)c3ccccc3)CC2)nc2c1nnn2Cc1cccc(Cl)c1 | -2% | 3 | -11% | 5% | ?
Cc1ccc2c(C)c(C(=O)N3CCCC(C(N)=O)C3)oc2c1C (stereo unspecified) | 6% | -99* | 2% | ? | 49%
Cc1cc(C)c(NC(=O)CSc2nncn2-c2cccnc2)c(C)c1 | 3% | -32 | 10% | 12µM* | -1%
O=C(COC(=O)COc1ccc(Br)cc1)NNC(=O)c1ccccc1 | · | -18 | · | · | ·
O=C(Cc1csc(N2CCOCC2)n1)N/N=C/c1ccc(O)c(O)c1O | 7.9µM* | -24 | ? | 1% | 1%
O=C(c1ccc(S(=O)(=O)NCC2CCCO2)cc1)N1CCN(c2ccccc2F)CC1 (stereo unspecified) | 2% | -23 | 3%[57.1 µM] | -1% | 8%
NCC1OC(O[C@@H]2[C@H](O)[C@@H](OC3C(O)C(N)CC(N)C3OC3OC(CO)C(O)C(O)C3N)O[C@@H]2CO)C(N)C(O)C1O (stereo partly specified) | 1% | · | · | · | ·
C[C@@H]1Nc2ccc(Cl)cc2S(=O)(=O)N1 | -1% | · | · | · | ·

High-throughput results (PubChem)
